SARS PLpro yeast = blocks SARS-CoV papain-like protease in a yeast assay. Potency, µM (series often up to 32.9 µM), for the others: at the highest dose activity, positive = growth rescue, most hits filed as activators. S. cerevisiae expressing SARS-CoV PLpro, growth rescue. actives 0.19% (n = 330,000); calls by dose curve; note: potency is the fitted concentration of half-maximal effect; 0% is about no effect; nearly all actives have a fitted effect of over 55% in size
HCMV antiviral = inhibitors of human cytomegalovirus. activity change, negative = inhibition, % at 57.5 µM. actives 4.5% (n = 410,000). HFF cells, HCMV-luciferase reporter, 72 h; hits give low values. AID 1259415; in the data active = activity change below about -60%; inconclusive = no clear call, values can overlap the other calls; inactive = above about -39%; note: % is set by controls: 0 for no effect and ±100 for the full control effect
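Cell-based, HFFs, 1000 cells/well, 16 h 37C; cpds in DMSO + HCMV-luc, MOI 1 PFU/cell; 72 h 37C; OneGlo luminescence after 5 min RT; norm. to buffer vs Salinomycin 10uM.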
FMDV antiviral = blocks foot and mouth disease virus; actives 1.2% (n = 410,000); FMDV antiviral cell-based qHTS; AID 1159524; Potency, µM (highest dose often 57.9 µM), without a hit: top-dose activity change, negative = inhibition, usual class: inhibitors; calls by dose curve; tested in HEK293T cells; note: read-out not given here; potency is the fitted concentration of half-maximal effect; % is set by controls: 0 for no effect and ±100 for the full control effect; nearly all actives have a fitted effect of over 45% in size
HCV inhibitor = HCV inhibition; Huh7.5.1 HCVcc-Cre infection, luciferase reporter, 44 h; Potency, µM (titrated, usually from 41.8 µM), inactives show at the top dose activity change, negative = inhibition, usual class: inhibitors; actives 3.4% (n = 340,000); active = well fitted inhibition curve with a large enough effect; inconclusive = small, poorly fitted or top-dose-only effect, or another doubt; inactive = no such curve, though single readings can be large or run the other way; note: potency is the fitted concentration of half-maximal effect; % is set by controls: 0 for no effect and ±100 for the full control effect
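A cell-based infection assay in which seeded cells (1,000 per well) receive test compound after 4 h, are inoculated with HCVcc-Cre at approximately 0.5 moi, and are incubated 44 h before luminescence detection.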
LASV entry inh = Lassa virus entry inhibition | AID 540256 | Potency, µM (highest dose often 37.9 µM), inactives show at the highest dose activity change, negative = inhibition, most hits filed as inhibitors | Lassa virus pseudotype entry inhibition, cell reporter | actives 1.2% (n = 300,000); calls by dose curve; tested in HEK293 cells; note: potency is the fitted concentration of half-maximal effect; % is set by controls: 0 for no effect and ±100 for the full control effect; nearly all actives have a fitted effect of over 50% in size
MARV entry inh = inhibitors of Marburg virus binding or cell entry; actives 1.8% (n = 300,000); Potency, µM (top dose mostly 37.8 µM), for the others: top-dose activity change, negative = inhibition, usual class: inhibitors; Marburg virus pseudotyped entry inhibition, cell reporter; calls by dose curve; tested in HEK293 cells; note: potency is the fitted concentration of half-maximal effect; % is set by controls: 0 for no effect and ±100 for the full control effect
* = called active by the depositor; u = inconclusive; x = no result given; [ ] = another dose, or the depositor's remark. The list is not random: actives were taken first. Their share in the collection is about 8%.

SMILES	SARS PLpro yeast	HCMV antiviral	FMDV antiviral	HCV inhibitor	LASV entry inh	MARV entry inh
S=C(Nc1cc(Cl)ccc1Oc1ccccc1)N1CCN(c2ccccn2)CC1	1%	-78*	-5%	11µM*	u	u
CCCN(CCC)C(=O)CCSCCC(=O)N(CCC)CCC	12%	-102*	-7%	3%	-1%	-13%
O=[N+]([O-])c1ccc(Sc2cccc[n+]2[O-])c2nonc12	-7%	-106*	6.3µM*	10µM*	u	u
CCOc1ccc(CNC(=O)CSc2c3c(nc4cc(Cl)ccc24)CCCC3)cc1	x	u	u	x	u	7%[46.1 µM]
CC(C)(C)OC(=O)N[C@@H](CCCCNC(=O)OCc1ccccc1)c1nnc([C@H](CCCCNC(=O)OCc2ccccc2)NC(=O)OC(C)(C)C)o1	0%	x	6%	-29%	x	x
c1ccc(Nc2nc(NCC3CCCO3)c3ccccc3n2)cc1 (stereo not drawn)	-3%	u	28µM*	7.1µM*	u	u
COc1ccc2c(c1)C(n1c(C)ccc1C)C(=O)N2Cc1ccc(Cl)nc1 (stereo not drawn)	x	-9	x	x	x	x
Cc1cc(C)c(S(=O)(=O)/N=C2\C=C(NS(=O)(=O)c3ccccc3)C(=O)c3ccccc32)c(C)c1	0%	55	49%	9%	23%[46.1 µM]	u
CCn1c(-c2ccccc2F)nc2cc(NC(C)=O)cc(C(=O)NC(c3ccccn3)C(F)(F)F)c21 (stereo not drawn)	x	x	-10%	x	x	x
Cc1ccc(-c2nnc(NC(=O)c3ccc4c(c3)OCCO4)o2)c(C)c1	x	-21	-8%	x	17%[46.1 µM]	x
COC(=O)C(C(=O)OC)C1OC23CN(S(=O)(=O)c4ccc(C)cc4)C=CC2(C)C3c2ccccc21 (stereo not drawn)	x	x	x	x	x	-26%[14.2 µM]
O=C(Nc1ccc2ccccc2c1)c1ccccc1O	-6%	-99*	-61%	u	u	2.5µM*
COC(=O)C/C=C/[C@@H](C)[C@@H](/C=N/OC[C@@H](O)COCc1ccco1)OC	x	x	x	x	x	-14%[14.2 µM]
CCCOc1ccc(-c2nc[nH]c2[N+](=O)[O-])cc1	1%	-33	-9%	-7%	u	-12%[46.1 µM]
Cc1ccccc1CN1Cc2cnnn2-c2ccccc2C1C#N (stereo not drawn)	x	-99*	13µM*	u	x	x
O=C(COc1ccc(Br)cc1)Nc1ccc(S(=O)(=O)Nc2ccccn2)cc1	3%	-70*	42%	-10%	2%[46.1 µM]	4%[46.1 µM]
CC12Nc3ccccc3C(=O)N1Cc1cnnn1-c1cc3c(cc12)OCO3 (stereo not drawn)	x	-3	x	x	x	x
Nc1nn(S(=O)(=O)c2cccc3nsnc23)cc1-c1ccc(Br)cc1	-6%	-9	-21%	10µM*	-2%	u
COc1ccc2[nH]cc(CCCN3C(=O)c4ccccc4C3=O)c2c1	-12%	-36	-19%	-24%	11µM*	u
Cc1ccc(C(=O)OCC(=O)c2c[nH]c3ccccc23)cc1S(=O)(=O)N1CCCCC1	-7%	-37	-12%	32µM*	u	u
Cc1cc(C)nc(N/N=C/C2=C(N3CCOCC3)C(=C/c3ccccc3)/CC2)n1	-21%	u	28µM*	u	u	u
Cc1cc(C)nc(NS(=O)(=O)c2ccc(Br)s2)c1	14%	41	103%	-17%	x	x
O=C(OCCOc1ccccc1)c1cc(S(=O)(=O)N2CCOCC2)c(Cl)cc1Cl	x	-63*	u	x	x	x
Cc1cc(C)c(-c2csc(Cc3nc(-c4cc5ccccc5oc4=O)cs3)n2)cc1C	18%	-65*	u	u	-12%	u
CCCSc1nc2c(c(=O)[nH]1)C(c1ccc(F)cc1F)CC(=O)N2 (stereo not drawn)	x	2	2%	x	-22%[46.1 µM]	5%[46.1 µM]
SMILES	SARS PLpro yeast	HCMV antiviral	FMDV antiviral	HCV inhibitor	LASV entry inh	MARV entry inh
CCOC(=O)[C@@H]1[C@H]2COc3ccc(Br)cc3[C@H]2N2C(=O)N(c3ccc(C(F)(F)F)cc3)C(=O)[C@]12C	-9%	-76*	-16%	-26%	x	x
COc1cccc(CNc2ccc(N3CCCCC3)cc2)c1OC	-7%	u	23%	-12%	u	u
CCC(=O)N1CCc2cc(Br)cc(S(=O)(=O)NCCN3CCCCC3CC)c21 (stereo not drawn)	0%	22	39%	2.5µM*	15%	u
COCCn1c(SCC(=O)c2ccccc2)nc2cc(C(=O)NC3CCCC3)ccc2c1=O	x	10	-4%	x	11%[46.1 µM]	x
CC(C)Oc1ccc(S(=O)(=O)N2CCOCC2)cc1NC(=O)CCCSc1ccccc1	3%	-25	-7%	11µM*	-21%	u
CN(CCCCCC(=O)/C=N\O)Cc1ccccc1	x	x	x	x	x	0%
Fc1cccc(Nc2ncnc3c2cnn3-c2ccccc2)c1	-6%	-31	-17%	u	x	x
CCOc1ccccc1NC(=S)NC(=O)C1CCCCC1	-12%	59	-22%	u	u	-29%[46.1 µM]
Cc1ccc(S(=O)(=O)N2CCCCC2)cc1NC(=O)COC(=O)c1cccn1C	-5%	0	-26%	13µM*	x	x
Clc1ccc(-c2csc(=Nc3cccnc3)n2CCCn2ccnc2)cc1Cl	10%	-94*	32µM*	11µM*	u	u
C[C@@H]1CN([C@@H](C)CO)C(=O)CCCn2nncc2CO[C@H]1CN(C)C(=O)Nc1ccc(N2CCN(C)CC2)cc1	x	-15	x	x	x	x
CC(=O)n1c(-c2ccccc2)c(CO)c2ccccc21	-17%	-17	-27%	-25%	x	x
Cc1cc(C(=O)NCc2nnc3n2CCN(Cc2ccc(F)cc2F)CC3)c(C)o1	x	x	-16%	x	x	x
O=C(Nc1ccc(Br)c(Cl)c1)C1CC1	-20%	-62*	-9%	u	7%	4%
COc1ccc(OC)c(-n2nnnc2SCC(=O)Nc2ccc3c(c2)OCCO3)c1	-4%	1	x	u	1%	-18%
Cc1cc(NC(=O)CSc2nnc(-c3ccco3)n2C)no1	1%	-60*	-13%	31%	x	x
CCn1cc(S(=O)(=O)Nc2cc(C)ccc2F)cn1	5%	-4	13%	-2%	u	-6%[46.1 µM]
CCCCn1nnnc1SCC(=O)NC1CCCCC1	-1%	-99*	17%	9%	-16%[46.1 µM]	11%[46.1 µM]
Cc1cc(C(=O)CS(=O)(=O)c2ccc(Cl)cc2)cc(C)c1O	1%	18	10%	11µM*	x	x
COCCNC(=S)NCc1ccc2[nH]c3c(c2c1)CCCC3	-2%	-73*	11%	-26%	x	x
O=C1[C@H]2[C@H]3[C@H](O)[C@H](O)C/C(=N\OCc4ccccc4)[C@@H]3CC[C@H]2C(=O)N1C1CCCCC1	x	x	x	x	x	-14%[14.2 µM]
COc1ccc(/C=C\c2onc(C)c2S(=O)(=O)N2CCC(C(=O)Nc3cccc(OC)c3)CC2)cc1	x	-27	14µM*	x	u	u
CC1CCN(C(=O)CSc2nnc(NC(=O)Nc3ccccc3)s2)CC1	x	-33	-20%	x	17%[46.1 µM]	x

Screening results (PubChem)
